Among all 1,300 compounds or so, about 1,000 (77%) were called active. Not shown: some 7% with an inconclusive outcome. The set was probably picked from earlier hits. The list shows a part of the results. A number with no mark means an inactive call. Calls follow the shape of the dose curve; as a rule, active = well fitted inhibition curve with a large enough effect; inconclusive = small, poorly fitted or top-dose-only effect; inactive = no such curve, though single readings can be large or run the other way.
experiment: qHTS of small molecules that selectively kill Giardia lamblia: Hit Validation.;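 also: viability measured as ATP content by luminescence so killing lowers signal; nearly all actives have a fitted effect of over 65% in size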; conditions: Giardia lamblia trophozoite viability, dose-response; series mostly up to 38.3 µM; activity change, negative = killing: at the top concentration
Description: Giardia lamblia is a human pathogen afflicting impoverished nations, and the most common cause of outbreaks of diarrhea in the United States. Giardia has been classified by the CDC as a category B bioterrorism organism. The favored anti giardiasis drugs in the US are metronidazole or tinidazole, compounds that have undesirable side effects. Moreover, increasing resistance to drug regimes and recurrence are a concern. It is thus clear that alternative drug treatments are needed.
In a collaboration between the University of Maryland, College Park and the NIH Chemical Genomics Center, a bioluminescence Giardia viability assay based on the trophozoites' ATP content was developed. This assay is suitable for high throughput screening, and miniaturized the assay for compound screening in 1536-well plates. The goal of the project is to screen the Molecular Libraries Small Molecule Repository (MLSMR) for compounds that selectively kill Giardia trophozoites.
NIH Chemical Genomics Center [NCGC]
NIH Molecular Libraries Probe Centers Network [MLPCN]
Assay Submitter (PI): Osnat Herzberg, University of Maryland, College Park, MD.
1. Dispense 2 ul/well media
2. Dispense 23 nl/well compounds
3. Dispense 4 ul/well Giardia trophozoites at a concentration of 100 cells/well
4. Incubate 48 hrs at 37 deg C anaerobically
5. Dispense 4 ul/well ATPLite 1-Step Luminescence assay kit
6. Incubate 15-30 min at room temperature
7. Read luminescence signal on ViewLux plate reader
% is scaled to controls: 0 for no effect and ±100 for the full control effect; potency is read from the fitted curve at half-maximal effect.

Row | SMILES | Potency | activity change, negative = killing [%]
1 | CC1CC(C)CC(C)C(O)C(C#N)=CC=CCC(C2CCCC2C(=O)O)OC(=O)CC(O)C(C)C1 (centres undefined) | 326 nM (active) | –
2 | CCCCn1c(=O)c(C(=O)NCc2ccccc2OC)c(O)c2ccccc21 | – | -4.32
3 | NN=C(N)N | – | -24.8
4 | CCOC(=O)C1CCCN(c2ccc([N+](=O)[O-])c3nonc23)C1 (centres undefined) | 1160 nM (active) | –
5 | CC1CN(c2ccc([N+](=O)[O-])c3cccnc23)CC(C)N1 (centres undefined) | 1300 nM (active) | –
6 | Cc1nnc2ccc(-c3cccc(C(F)(F)F)c3)nn12 | – | -28.2
7 | CN(C)C(=O)Oc1ccc(Br)c2ccccc12 | – | 12.9
8 | C=CC1CN2CCC1CC2[C@@H](OC(=O)c1ccc(OC)cc1)c1ccnc2ccccc12 (some centres undefined) | 818 nM (active) | –
9 | Cc1cccc(-n2c(/C=C/c3ccc([N+](=O)[O-])o3)nc3ccccc3c2=O)c1 | 1630 nM (active) | –
10 | c1ccc2c(c1)[IH]c1ccccc1-2 | 460 nM (active) | –
11 | [Hg+][c]1ccccc1 | 4100 nM (active) | –
12 | Cc1nc2c(=O)n(C)c(=O)nc-2n(C)n1 | 259 nM (active) | –
13 | C[C@H]1C[C@@H](C)C(=O)[C@@H]([C@H](O)CC2CC(=O)NC(=O)C2)C1 | 72.9 nM (active) | –
14 | COC(COC(N)=O)C1=C(N2CC2)C(=O)C(C)=C(N2CC2)C1=O (centres undefined) | 729 nM (active) | –
15 | O=[N+]([O-])c1oc2ccc3ccccc3c2c1CCO | 51.6 nM (active) | –
16 | COc1ccc(CC2NCC(O)C2OC(C)=O)cc1 (centres undefined) | 1030 nM (active) | –
17 | Cc1ncc([N+](=O)[O-])n1CCOC(N)=O | 3260 nM (active) | –
18 | CCn1nc(/C=C/c2ccccc2)nc2c(=O)n(C)c(=O)nc1-2 | 146 nM (active) | –
19 | ClCCOCCCl | – | -5.76
20 | COC(=O)c1nc(-c2ccc3c(n2)C(=O)C(N)=C(OC)C3=O)c(N)c(-c2ccc(OC)c(OC)c2O)c1C | 2590 nM (active) | –
21 | O=[N+]([O-])c1ccc(O)c([N+](=O)[O-])c1 | 2310 nM (active) | –
22 | NC(=O)c1cc(N2CC2)c([N+](=O)[O-])cc1[N+](=O)[O-] | 650 nM (active) | –
23 | Cc1ccc(C(c2nnnn2Cc2ccccc2)N2CC=C(c3ccc(F)cc3)CC2)cc1 (centres undefined) | – | 6.65
24 | COC1/C=C/C=C(\C)Cc2cc(O)c(Cl)c(c2)N(C)C(=O)CC(OC(=O)C(C)C)C2(C)OC2C(C)C2CC1(O)NC(=O)O2 (centres undefined) | 460 nM (active) | –
25 | CC1Oc2cc3c(-c4c(O)cc(O)c5c(O)c6c(cc45)OC(C)C(C)C6=O)c(O)cc(O)c3c(O)c2C(=O)C1C (centres undefined) | 1030 nM (active) | –
26 | Cc1nc2ccccc2c(=O)n1-c1cc([N+](=O)[O-])cc([N+](=O)[O-])c1 | 10300 nM (active) | –
27 | Cn1nc(-c2ccccc2)nc2c(=O)n(C)c(=O)nc1-2 | 163 nM (active) | –

Row | SMILES | Potency | activity change, negative = killing [%]
28 | C[N+]12CCC(CC1)C(=C(c1ccccc1)c1ccccc1)C2 | – | -5.4
29 | CN1CCN(c2ccc([N+](=O)[O-])c3cccnc23)CC1 | 1030 nM (active) | –
30 | O=c1c2ccccc2nc(/C=C/c2ccc([N+](=O)[O-])o2)n1-c1ccc(O)cc1 | 290 nM (active) | –
31 | CC1=C(N2CC2)C(=O)C(CO)=C(N2CC2)C1=O | 115 nM (active) | –
32 | O=[N+]([O-])c1cc([As](=O)(O)c2ccc(O)c([N+](=O)[O-])c2)ccc1O | 818 nM (active) | –
33 | Fc1ccc(C2NCCc3[nH]cnc32)cc1 (centres undefined) | – | 10.2
34 | COC(/C(C)=C/C=C/C(C)=C/c1coc(C)n1)C(C)C1CC(O)C2(C)OC2C=CC(C)C2CC(CC(=O)O2)CC2OC2C(=O)O1 (centres undefined) | 23.1 nM (active) | –
35 | Cc1ncc([N+](=O)[O-])n1CCOc1nonc1N | 1030 nM (active) | –
36 | O=[N+]([O-])c1cc([As](=O)(O)O)ccc1O | 5790 nM (active) | –
37 | COC12C(COC(N)=O)C3=C(C(=O)C(C)=C(N)C3=O)N1CC1C2N1C (centres undefined) | 5790 nM (active) | –
38 | CC(C)(O)C1C2OC(=O)C1C1(O)CC3OC34C(=O)OC2C14C (centres undefined) | – | 2.07
39 | CNC(=O)Oc1cccc(-c2cn3cc(Cl)ccc3n2)c1 | 2050 nM (active) | –
40 | CN(c1ccccc1)c1ccc([N+](=O)[O-])c2nonc12 | 410 nM (active) | –
41 | Cc1cc([N+](=O)[O-])c2ccccc2[n+]1[O-] | 206 nM (active) | –
42 | c1ccc2c(c1)[I+]c1ccccc1-2 | 146 nM (active) | –
43 | O=[N+]([O-])c1ccc(-c2ccccc2)c([As](=O)(O)O)c1 | 259 nM (active) | –
44 | CN1CCCN(c2ccc([N+](=O)[O-])nc2)CC1 | 6500 nM (active) | –
45 | CC1CC(C)(O)CC(C(O)CC2CC(=O)NC(=O)C2)C1=O (centres undefined) | 146 nM (active) | –
46 | CC(=O)OC1(C)CC(C)C(=O)C(C(O)CC2CC(=O)NC(=O)C2)C1 (centres undefined) | 18.3 nM (active) | –
47 | COC(=O)C12OCC34C(CC5C(C)=C(O)C(=O)CC5(C)C3C(O)C1O)OC(=O)C(OC(=O)/C=C(\C)C(C)C)C24 (centres undefined) | 579 nM (active) | –
48 | Cc1ccc(-c2nc3c(=O)n(C)c(=O)nc-3n(C)n2)cc1 | 103 nM (active) | –
49 | CC(=O)OC[C@]12CCC(C)=C[C@H]1O[C@@H]1[C@H](O)[C@@H](OC(C)=O)[C@@]2(C)[C@]12CO2 | 5160 nM (active) | –
50 | O=c1c2ccccc2nc(/C=C/c2ccc(O)cc2)n1-c1cccc(O)c1 | – | -17.3
51 | COc1ccc(OC(=O)N2C/C(=C/c3ccccc3)C(=O)/C(=C\c3ccccc3)C2)cc1 | 1160 nM (active) | –
52 | COc1ccc(C[C@H]2NC[C@H](O)[C@H]2OC(C)=O)cc1 | 650 nM (active) | –
53 | C[C@@H]1C[C@@H]([C@H](O)CC2CC(=O)NC(=O)C2)C(=O)[C@@H](C)C1 | 183 nM (active) | –
54 | CCOc1ccc(-c2cc(C(=O)N3CCC4(CC3)OCCO4)c3ccccc3n2)cc1 | 7290 nM (active) | –

Reference: PubChem BioAssay AID588397 (National Center for Advancing Translational Sciences (NCATS), 2011)
